Most compounds without a hit are left out; they make up all but 3.5% or so of the library.
PG9 binder: small molecules binding HIV-1 gp120 antibody PG9 | TR-FRET gp120-PG9 antibody binding | inhibition, % at 6.7 µM | 360,000 compounds, 0.43% hits | AID 624416; in the data active = inhibition above about 8.5%
MBD2 inh: MBD2-methylated oligo binding inhibition; TR-FRET, MBD2 binding to methylated oligonucleotide; AID 686964; 370,000 compounds, 0.31% hits; inhibition, % at 4.4 µM; Q9UBB5; in the data active = inhibition above about 13%
LEDGF integ inh: blocks HIV-1 LEDGF/p75-dependent DNA integration | TR-FRET IN-LEDGF/p75 DNA integration, Eu/Cy5 | inhibition, % at 3.7 µM | 370,000 compounds, 0.64% hits;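 active = inhibition above the screen-wide mean plus 3 SD, cut at about 13% in these data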;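 note: signal is the Cy5 over europium emission ratio at 671 and 618 nm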
rCAG binder: binds r(CAG) RNA repeats. r(CAG) RNA repeat, TO-PRO-1 dye displacement fluorescence. inhibition, % at 3 µM. 370,000 compounds, 1.3% hits. AID 651821;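 active = inhibition above the plate cutoff, the mean of all test compounds on that plate plus 3 SD, cut at about 35% in these data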;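 note: higher means more dye released from RNA so lower well fluorescence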
UHRF1 MBD2 ctr: human UHRF1 methylated DNA binding inhibitors | UHRF1 binding to methylated oligo, TR-FRET | inhibition, % at 4.4 µM | 370,000 compounds, 0.75% hits; in the data active = inhibition above about 21%;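 note: UHRF1 SRA domain binding a hemimethylated CpG hairpin DNA probe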
Target sequence (Q96T88 whole entry, looked up, the tested form may be a part): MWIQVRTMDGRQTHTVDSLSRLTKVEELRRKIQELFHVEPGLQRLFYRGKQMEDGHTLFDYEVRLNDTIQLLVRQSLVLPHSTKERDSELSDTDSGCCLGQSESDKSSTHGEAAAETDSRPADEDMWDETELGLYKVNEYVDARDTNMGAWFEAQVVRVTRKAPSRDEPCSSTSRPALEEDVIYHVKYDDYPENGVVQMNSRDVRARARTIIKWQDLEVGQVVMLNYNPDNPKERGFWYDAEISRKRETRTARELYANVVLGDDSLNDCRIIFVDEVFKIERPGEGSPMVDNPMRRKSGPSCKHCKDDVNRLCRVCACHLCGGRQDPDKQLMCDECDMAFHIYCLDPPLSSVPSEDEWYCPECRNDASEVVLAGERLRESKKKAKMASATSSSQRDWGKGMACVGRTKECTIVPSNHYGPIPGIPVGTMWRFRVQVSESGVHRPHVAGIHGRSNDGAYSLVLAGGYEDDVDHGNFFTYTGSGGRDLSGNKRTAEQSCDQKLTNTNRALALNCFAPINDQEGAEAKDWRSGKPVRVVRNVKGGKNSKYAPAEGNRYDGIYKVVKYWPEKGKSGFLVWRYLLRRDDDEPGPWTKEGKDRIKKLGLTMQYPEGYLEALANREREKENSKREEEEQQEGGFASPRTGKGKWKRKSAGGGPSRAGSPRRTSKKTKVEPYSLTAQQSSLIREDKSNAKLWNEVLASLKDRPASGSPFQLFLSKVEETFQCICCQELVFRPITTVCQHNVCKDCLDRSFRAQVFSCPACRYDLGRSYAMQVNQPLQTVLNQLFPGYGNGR
DNMT1 inh: blocks human DNA methyltransferase DNMT1. P26358. DNMT1 molecular beacon, Hinp1I cleavage, fluorescence. inhibition (reported as % activation of signal), % at 10 µM. 360,000 compounds, 0.83% hits. AID 588458; in the data active = inhibition above about 50%
Hits are given with their value; i = inactive; nt = no result shown; + = active, no number.

SMILES | PG9 binder | MBD2 inh | LEDGF integ inh | rCAG binder | UHRF1 MBD2 ctr | DNMT1 inh
Cc1ccc(S(=O)(=O)N2[C@H](CC(=O)Oc3ccccc3)OC[C@@H]2C(C)C)cc1 | i | i | i | i | i | nt
Cc1ccc2nc(-c3ccc(F)cc3)c(Cc3ccccc3C(F)(F)F)n2c1 | i | i | i | i | 21.8 | i
COc1c(C)cc(Br)cc1C(=O)Nc1ccccc1N1CCN(C(=O)c2ccccc2)CC1 | i | i | i | i | 55.0 | i
CCOc1ccc2ccccc2c1/C=N/NC(=O)CNC(=O)Cc1ccccc1 | i | i | i | i | 22.8 | i
O=C1C(NC(=O)N2c3ccccc3C=Cc3ccccc32)CCCCN1Cc1cccc(C(F)(F)F)c1 (stereo not given) | nt | i | i | i | i | nt
Cc1noc(C)c1COc1ccccc1C(=O)N1CCN(S(=O)(=O)c2ccccc2Br)CC1 | i | i | i | i | i | i
Cc1cc2nc(-c3ccccc3)c(Cc3cccc(Cl)c3)n2c(C)c1Br | i | i | i | 51.9 | i | nt
CC(=O)c1cc(C#N)c(N2CCOCC2)nc1C | i | i | i | i | 34 | i
O=C(OC1CC2CC1[C@H]1CCCCN1C2=O)N1CCN(c2ccccc2)CC1 (stereo not given in full) | i | i | i | i | i | nt
CC(CCN1CCC(CN2C(=S)NCC2Cc2ccccc2)CC1)c1ccccc1 (stereo not given) | i | i | i | i | 21.3 | i
CCC(=O)OCC(=O)Nc1ccc(OC)cc1[N+](=O)[O-] | i | i | i | i | i | i
CCCCn1nnnc1C(CC)N1CCN(C/C=C/c2ccccc2)CC1 (stereo not given) | i | i | i | i | 21.8 | i
COc1cc(NS(=O)(=O)c2ccc(NC(=S)Nc3ccccc3)cc2)nc(OC)n1 | i | i | i | i | i | i
CNc1ccc2c3c(cccc13)C(=O)N(C)C2=O | i | i | i | i | i | +
Cc1cc(NC(=O)CSc2nnc(-c3ccccc3)n2C)no1 | i | i | i | i | i | i
O=[N+]([O-])c1cc2c(cc1C=Nc1ccccc1)OCO2 | nt | nt | nt | nt | nt | i
CC(C)CNc1cccc2c1S(=O)(=O)N(Cc1cn(Cc3ccc(C(F)(F)F)cc3)nn1)Cc1ccccc1O2 | nt | i | i | i | i | nt
Cc1ccc(S(=O)(=O)N(CC(=O)NN=C2CCN(C)CC2)c2ccc(C(C)C)cc2)cc1 | i | i | i | i | 34 | i
Cc1ccc(N2CC(C(=O)OCC(=O)Nc3cccc(Cl)c3C)CC2=O)cc1 (stereo not given) | i | i | i | i | 90 | i
O=c1c2ccc(F)cc2sn1-c1ccccc1 | i | i | i | i | 88 | i
Cc1cc(C)c(C)c(S(=O)(=O)N2CCN(C(=O)c3ccccc3OCc3c(C)noc3C)CC2)c1C | i | i | i | i | 28 | i
CCOC(=O)C1=C(COC(=O)C2(C)CC2(Cl)Cl)NC(=O)NC1c1ccccc1 (stereo not given) | i | i | i | i | 29.3 | i
C/C(=N\N=C(N)N)c1ccc(Cl)cc1Cl | i | i | i | i | 38 | i
CN(CC#CC1(O)c2ccccc2-c2ccccc21)Cc1ccccc1 | i | i | i | i | 23 | i
N#C/C(=C\c1ccc(OCc2ccc(Cl)cc2)cc1)C(=O)Nc1cccc(C(=O)O)c1 | i | i | i | i | i | 62
SMILES | PG9 binder | MBD2 inh | LEDGF integ inh | rCAG binder | UHRF1 MBD2 ctr | DNMT1 inh
Cn1c(OCC2CCCO2)nc2cc(-c3ccccc3)sc2c1=O (stereo not given) | i | i | i | i | i | i
CCc1ccc(C(O)c2ncc(-c3ccc4ccccc4c3)[nH]2)cc1 (stereo not given) | i | i | i | i | i | 60.7
CCCCC(C(=O)NC(C)c1ccccc1)C(=O)NC(C)c1ccccc1 (stereo not given) | i | i | i | i | i | i
CCN(CCn1cccn1)C(=O)c1cc(COc2ccccc2SC)on1 | i | i | i | i | 35.0 | i
COc1ccccc1OCCSc1nc2ccccc2n1CCC(=O)O | i | i | i | i | 34.5 | i
COc1ccc(S(=O)(=O)/N=C2\C=C(Nc3ccc(O)cc3)C(=O)c3ccccc32)cc1 | i | i | 65 | i | i | i
COC(=O)c1cc(C#N)c(N2CCOCC2)nc1C | i | i | i | i | i | i
NC(=Nc1cccc(F)c1)NC(=O)OCc1ccccc1 | nt | i | i | i | i | nt
O=C(Nc1ccccc1)/C(=C/c1ccc2c(c1)OCO2)NC(=O)c1ccco1 | i | i | i | i | 21 | i
COc1ccc(Oc2ccc(C(F)(F)F)cc2NC(=O)c2ccc(F)cc2)cc1 | i | i | i | i | i | i
O=Cc1cn(CC(=O)Nc2ccc3c(c2)OCO3)c2ccccc12 | i | i | i | i | 35 | i
Cc1ccc(S(=O)(=O)Nc2nc3ccccc3nc2NCC2CCCO2)cc1C (stereo not given) | i | i | i | 41.9 | i | i
Oc1c(Cl)cc(Cl)cc1C=Nc1ccc(N2CCOCC2)cc1 | i | i | i | i | i | i
CNC(=O)CSc1nnc(-c2ccccc2)n1C | i | i | i | i | 30.5 | i
CCCCCCCCN1CN2Cc3ccc(C)cc3C2CS1(=O)=O (stereo not given) | nt | i | i | i | i | nt
O=C(Nc1ccccc1F)c1ccn[nH]1 | i | i | i | i | 74.9 | i
Cc1ccc(CNC(=O)CSc2ccsc2[N+](=O)[O-])cc1 | i | i | i | i | i | i
COc1ccc(-c2nc(-c3cccs3)no2)cc1 | i | i | i | i | i | i
CC(=O)c1ccc(NS(=O)(=O)c2ccc([N+](=O)[O-])cc2)cc1 | i | i | i | i | i | i
CC[C@H]1C=C[C@@H](C(=O)NS(=O)(=O)c2ccc(C)cc2)N(C(C)=O)C1 | nt | i | i | i | i | nt
CC1=CC(C)(C)NC(=S)N1c1ccccc1C | i | i | i | i | i | i
C[C@@H]1CCCCO[C@@H](CN(C)C(=O)Nc2ccccc2)[C@@H](C)CN([C@H](C)CO)C(=O)c2cc(NC(=O)NC3CCCCC3)ccc2O1 | i | i | i | i | i | nt
C=CCc1ccc(OCCN2CCc3ccccc3C2)c(OC)c1 | i | i | i | i | 29 | i
COc1cc(C2SCC(=O)N2Cc2ccccc2)cc(OC)c1OC (stereo not given) | i | i | i | i | i | i
CCN(CC)C(=S)NC(=O)c1cccnc1 | i | i | i | i | i | i
O=C(N=C1N(CC2CC2)CC2(C=C3CCCCC3n3c(=O)n(-c4ccccc4)c(=O)n32)N1C(=O)OCc1ccccc1)c1ccccc1 (stereo not given) | nt | i | i | i | i | nt
O=S(=O)(CS(=O)(=O)c1ccccc1)c1ccccc1 | i | i | i | i | i | i
O=C(O)C1CCN(C(=O)c2cccc3ccccc23)CC1 | i | i | i | i | 30 | i

Assay outcomes as filed in PubChem BioAssay.
